A number with no mark means an inactive call. Rule as the data show it: active = inhibition above about 31%; inactive = the rest.
What follows are compounds tested against N-formyl peptide receptor 2 (Homo sapiens) (UniProt P25090) (assay: human FPR2 ligand displacement single-point screen – cell-based, flow cytometry, single concentration (AID 765)). Conditions: FPRL1-expressing cells, fluorescent ligand binding inhibition, stronger effect = higher value; at 5.1 µM unless noted.
Sequence of N-formyl peptide receptor 2 (Homo sapiens) (P25090 whole entry, looked up): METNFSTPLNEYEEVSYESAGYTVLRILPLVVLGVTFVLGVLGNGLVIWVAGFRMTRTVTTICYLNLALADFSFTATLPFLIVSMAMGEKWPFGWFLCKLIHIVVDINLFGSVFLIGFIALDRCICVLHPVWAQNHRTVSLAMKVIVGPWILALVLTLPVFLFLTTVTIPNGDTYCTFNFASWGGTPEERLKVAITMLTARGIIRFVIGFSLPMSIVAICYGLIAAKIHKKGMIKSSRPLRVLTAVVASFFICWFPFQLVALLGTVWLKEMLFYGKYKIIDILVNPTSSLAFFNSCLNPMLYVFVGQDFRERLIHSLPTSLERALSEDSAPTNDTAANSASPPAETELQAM

Compound	inhibition
COc1ccc(-c2cc(C(F)(F)F)nc(N3CCN(c4ccccc4)CC3)n2)cc1OC	-5% [at 5 µM]
FC(F)(F)c1cc(-c2cccs2)nc(N2CCN(Cc3ccccc3)CC2)n1	12.5% [at 5.5 µM]
Clc1cccc(-c2nc(N3CCN(Cc4ccccc4)CC3)nc3c2COc2ccccc2-3)c1	0.5% [at 4.7 µM]
O=C(c1ccccc1)N1CCN(c2nc(-c3ccccc3)c3ccccc3n2)CC1	-1.3% [at 5.6 µM]
Fc1ccc(-c2cc(C(F)(F)F)nc(N3CCN(c4cccc(Cl)c4)CC3)n2)cc1	19.5%
O=C(O)CC1(CC(=O)N2CCN(c3nc(-c4ccccc4Cl)c4cc(Br)ccc4n3)CC2)CCCC1	-5.2% [at 3.9 µM]
COc1cccc(-c2cc(C(F)(F)F)nc(N3CCN(c4ccccc4OC)CC3)n2)c1	-10.4% [at 5 µM]
CC(C)(C)OC(=O)N1CCN(c2nc(-c3ccccc3)c3cc(Br)ccc3n2)CC1	-2.1% [at 4.7 µM]
COc1ccc(-c2cc(-c3ccc(F)cc3)nc(N3CCN(C)CC3)n2)cc1	-2.6% [at 5.9 µM]
Cc1ccc2nc(N3CCN(C(=O)CCCC(=O)O)CC3)nc(-c3ccccc3)c2c1	1.1% [at 5.3 µM]
COc1ccccc1-c1cc(C(F)(F)F)nc(N2CCN(Cc3ccccc3)CC2)n1	14.1% [at 5.2 µM]
Cc1ccc2nc(N3CCN(C(=O)CCC(=O)O)CC3)nc(-c3ccccc3)c2c1	6.9% [at 5.5 µM]

Source: PubChem BioAssay AID765 (NMMLSC, 2007)
